PubChem BioAssay (EPA / NIEHS)
“And” between values parts separate entries of the source, which are not always exact repeats. Identical values can stand only once. The source holds several records for some structures; these can differ, active in one and inactive in another. The source made the active and inactive calls. How the source made its calls: active means hit-call score of the fitted dose curve at least 0.9, where 1 is the maximum; inactive means score below 0.9.

Legend:
[1] = ATG_GRE_CIS: Attagene CIS-FACTORIAL HepG2 Assay for human Glucocorticoid Response Elements (GRE) (AID 2282947); details: HepG2 GRE cis-reporter, Attagene multiplex mRNA; actives raise or lower the signal
Outline: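 Assay uses human hepatoma HepG2 cells transfected with cis-promoter reporter units, exposed 24 h. mRNA from reporters detected by RT-PCR plus capillary electrophoresis; DMSO serves as negative control and baseline.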

[2] = ATG_ISRE_CIS: Attagene CIS-FACTORIAL HepG2 Assay for human Interferon Regulatory Factor 1 (IRF1) binding to an Interferon-Stimulated Response Element (ISRE) (AID 2282948); details: HepG2 ISRE cis-reporter (Attagene), mRNA transcription readout; actives raise or lower the signal
Outline: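 HepG2 cells transiently transfected with multiplexed cis-promoter reporter units; after 24 h compound exposure, reporter mRNA quantified by RT-PCR, FAM labelling, HpaI digestion and capillary electrophoresis. Bidirectional fit versus DMSO baseline.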

[3] = ATG_M_32_CIS: Attagene CIS-FACTORIAL HepG2 Assay for M32 Transcription Factor (Internal Marker) (AID 2282949); details: HepG2 Attagene cis-factorial M32 reporter, mRNA; actives raise or lower the signal;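 further: background control marker of the multiplexed CIS panel rather than a real target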
Outline: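 Following 24 h chemical exposure of HepG2 cells transiently expressing cis-promoter reporter constructs, reporter transcript levels were determined by RT-PCR with fluorescent labelling and capillary electrophoresis, then fitted bidirectionally against DMSO.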

[4] = ATG_M_06_CIS: Attagene CIS-FACTORIAL HepG2 Assay for M06 Transcription Factor (Internal Marker) (AID 2282950); details: HepG2 Attagene CIS-FACTORIAL M06 internal marker reporter; actives raise or lower the signal
Outline: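 Terse: HepG2, transient MRTU transfection (FuGene 6), 24 h dosing; total RNA, oligo(dT) RT, PCR, FAM label, HpaI cut, capillary electrophoresis; bidirectional fit vs DMSO baseline; background-control endpoint.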

[5] = molecular target: Hypoxia-inducible factor 1-alpha (Homo sapiens) (UniProt Q16665); assay: ATG_HIF1a_CIS: Attagene CIS-FACTORIAL HepG2 Assay for human Hypoxia Inducible Factor 1 (HIF1A) (AID 2282951); details: HepG2 Attagene cis-factorial HIF1a reporter transcription; actives raise or lower the signal
Outline: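 HepG2 cells transiently transfected with multiplexed cis-promoter reporter units; reporter mRNA read 24 h after dosing by RT-PCR, 6-FAM primer-extension labelling, HpaI digestion and capillary electrophoresis. Bidirectional fit versus DMSO baseline.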

[6] = molecular target: Hepatocyte nuclear factor 6 (Homo sapiens) (UniProt Q9UBC0); assay: ATG_HNF6_CIS: Attagene CIS-FACTORIAL HepG2 Assay for human Hepatocyte Nuclear Factor 6 (HNF6) (AID 2282952); details: HepG2 Attagene cis-factorial HNF6 reporter transcription; actives raise or lower the signal
Outline: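 HepG2 cells transiently transfected with cis-element-driven multiple reporter transcription units, dosed 24 h; reporter mRNA quantified by RT-PCR, FAM primer extension, HpaI digestion and capillary electrophoresis; bidirectional fit versus DMSO baseline.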

[7] = molecular target: Heat shock factor protein 1 (Homo sapiens) (UniProt Q00613); assay: ATG_HSE_CIS: Attagene CIS-FACTORIAL HepG2 Assay for human Heat Shock Transcription Factor 1 (HSE) (AID 2282953); details: HepG2 HSE cis-reporter, Attagene RNA transcription; actives raise or lower the signal
Outline: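 Read-out: fluorescence of reporter-specific RT-PCR fragments separated by capillary electrophoresis. HepG2 carrying transfected cis-element reporter units; 24 h dosing; activity fitted in both directions relative to DMSO baseline.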

[8] = ATG_PBREM_CIS: Attagene CIS-FACTORIAL HepG2 Assay for human Phenobarbital-responsive Enhancer Module (PBREM) (AID 2282955); details: HepG2 PBREM cis-reporter, Attagene multiplexed transcription; actives raise or lower the signal
Outline: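 HepG2 cells transiently transfected with multiple cis-regulated reporter transcription units; endogenous factor activity at the PBREM element measured as reporter mRNA 24 h after dosing, via RT-PCR and capillary electrophoresis of fluorescent fragments; bidirectional fitting versus DMSO.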

[9] = molecular target: Paired box protein Pax-6 (Homo sapiens) (UniProt P26367); assay: ATG_Pax6_CIS: Attagene CIS-FACTORIAL HepG2 Assay for human Paired Box 6 (PAX6) (AID 2282956); details: HepG2 CIS-FACTORIAL PAX6 reporter transcription, RNA readout; actives raise or lower the signal
Outline: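 HepG2 cells transiently transfected with multiplexed cis-promoter reporter units (endogenous TF activity) were dosed for 24 h. Reporter mRNA was quantified by RT-PCR, 6-FAM labeling, HpaI digestion and capillary electrophoresis; bidirectional fitting versus DMSO baseline.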

[10] = ATG_PXRE_CIS: Attagene CIS-FACTORIAL HepG2 Assay for human Pregnane X Receptor Element (PXRE) (AID 2282957); details: HepG2 Attagene CIS-FACTORIAL PXRE reporter, mRNA; actives raise or lower the signal
Outline: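 HepG2 cells transiently transfected with cis-regulated multiple reporter transcription units; endogenous factor activity measured as reporter mRNA 24 h after dosing. RT-PCR, fluorescent primer extension, HpaI digestion, capillary electrophoresis; bidirectional fit versus DMSO baseline.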

[11] = ATG_PPRE_CIS: Attagene CIS-FACTORIAL HepG2 Assay for human Peroxisome Proliferator-activated Response Element (PPRE) (AID 2282958); details: HepG2 PPRE cis-element reporter, Attagene transcription factor profiling; actives raise or lower the signal
Outline: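 HepG2 cells transiently transfected with multiplexed cis-element reporter units measure endogenous transcription factor activity. After 24 h compound exposure, reporter mRNA is quantified by RT-PCR, 6-FAM labeling, HpaI digestion and capillary electrophoresis; bidirectional fits are made against DMSO baseline.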

[12] = ATG_RORE_CIS: Attagene CIS-FACTORIAL HepG2 Assay for human RAR-related Orphan Receptor Element (RORE) (AID 2282959); details: HepG2 Attagene cis-factorial RORE reporter, mRNA; actives raise or lower the signal
Outline: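 HepG2 cells transiently transfected with multiple cis-element reporter transcription units, exposed to chemical for 24 h. Reporter mRNA quantified by RT-PCR, 6-FAM primer-extension labeling, HpaI digestion and capillary electrophoresis; bidirectional fit versus DMSO baseline.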

[13] = ATG_Sox_CIS: Attagene CIS-FACTORIAL HepG2 Assay for human SRY-box transcription factor (SOX) (AID 2282960); details: HepG2 Attagene cis-factorial SOX reporter, mRNA; actives raise or lower the signal
Outline: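 HepG2 cells transiently transfected with cis-element-driven multiple reporter transcription units, dosed 24 h; reporter mRNA measured by RT-PCR, FAM labelling, HpaI digestion and capillary electrophoresis. Bidirectional fit versus DMSO baseline.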

[14] = molecular target: Transcription factor Sp1 (Homo sapiens) (UniProt P08047); assay: ATG_Sp1_CIS: Attagene CIS-FACTORIAL HepG2 Assay for human Specificity Protein 1 (Sp1) (AID 2282961); details: HepG2 Sp1 cis-reporter transcription, actives raise or lower the signal
Outline: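 HepG2 cells transiently transfected with multiple reporter transcription units driven by cis-regulatory elements; Sp1-responsive reporter mRNA measured 24 h after dosing by RT-PCR and capillary electrophoresis fluorescence, fitted bidirectionally against DMSO baseline.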

[15] = ATG_SREBP_CIS: Attagene CIS-FACTORIAL HepG2 Assay for human Sterol Regulatory Element Binding (SREBP) (AID 2282962); details: HepG2 Attagene cis-factorial SREBP reporter, mRNA; actives raise or lower the signal
Outline: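 HepG2 cells transiently transfected with multiplexed cis-element reporter units report endogenous transcription factor activity. After 24 h of chemical exposure, reporter mRNA was quantified by RT-PCR, 6-FAM labelling, HpaI digestion and capillary electrophoresis; bidirectional fits used DMSO as baseline.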

[16] = molecular target: Signal transducer and activator of transcription 3 (Homo sapiens) (UniProt P40763); assay: ATG_STAT3_CIS: Attagene CIS-FACTORIAL HepG2 Assay for human Signal Transducer and Activator of Transcription 3 (STAT3) (AID 2282963); details: HepG2, Attagene cis-factorial STAT3 reporter transcription; actives raise or lower the signal
Outline: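 After a 24 h compound incubation, total RNA from MRTU-transfected HepG2 cells was converted to cDNA and reporter sequences PCR-amplified, labelled and profiled by capillary electrophoresis. Gain and loss of signal were referenced to DMSO.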

[17] = ATG_TA_CIS: Attagene CIS-FACTORIAL HepG2 Assay for human TA Basal Promoter (AID 2282964); details: HepG2 Attagene CIS-factorial TA basal promoter reporter; actives raise or lower the signal
Outline: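 Transfected HepG2, 24 h compound exposure; RNA → RT-PCR → FAM primer extension → HpaI cut → CE fluorescence. Gain/loss-of-signal fitted against DMSO negative control. Background-control readout.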

[18] = molecular target: Bile acid receptor (Homo sapiens) (UniProt Q96RI1); assay: ATG_IR1_CIS: Attagene CIS-FACTORIAL HepG2 Assay for human Nuclear Receptor Subfamily 1 Group H Member 4 (NR1H4), IR1 submotif (AID 2282946); details: IR1 reporter transcription, actives raise or lower the signal
Outline: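 Cells (human HepG2) carry transiently transfected cis-promoter reporter transcription units. Compounds are incubated 24 h, total RNA is reverse-transcribed and amplified, and labelled fragments are resolved by capillary electrophoresis. Curves use DMSO as baseline.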

[19] = ATG_MRE_CIS: Attagene CIS-FACTORIAL HepG2 Assay for human Metal Responsive Element (MRE) (AID 2282954); details: HepG2 MRE cis-reporter transcription, Attagene multiplex; actives raise or lower the signal
Outline: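 After a 24 h chemical exposure, transiently transfected HepG2 cells yield RNA whose reporter sequences are amplified, FAM-labelled and sized by capillary electrophoresis. Curves are fitted bidirectionally relative to DMSO.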

[20] = ATG_TCF_b_cat_CIS: Attagene CIS-FACTORIAL HepG2 Assay for human T-Cell-Factor with beta-catenin (TCF/b-cat) (AID 2282965); details: HepG2 TCF/beta-catenin cis-reporter transcription, actives raise or lower the signal
Outline: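 Measured: reporter mRNA in HepG2 transiently transfected with cis-promoter reporter units, 24 h after chemical addition. Fitting was bidirectional, DMSO as negative control.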

Sequence of Hypoxia-inducible factor 1-alpha (Homo sapiens) (Q16665 whole entry, looked up): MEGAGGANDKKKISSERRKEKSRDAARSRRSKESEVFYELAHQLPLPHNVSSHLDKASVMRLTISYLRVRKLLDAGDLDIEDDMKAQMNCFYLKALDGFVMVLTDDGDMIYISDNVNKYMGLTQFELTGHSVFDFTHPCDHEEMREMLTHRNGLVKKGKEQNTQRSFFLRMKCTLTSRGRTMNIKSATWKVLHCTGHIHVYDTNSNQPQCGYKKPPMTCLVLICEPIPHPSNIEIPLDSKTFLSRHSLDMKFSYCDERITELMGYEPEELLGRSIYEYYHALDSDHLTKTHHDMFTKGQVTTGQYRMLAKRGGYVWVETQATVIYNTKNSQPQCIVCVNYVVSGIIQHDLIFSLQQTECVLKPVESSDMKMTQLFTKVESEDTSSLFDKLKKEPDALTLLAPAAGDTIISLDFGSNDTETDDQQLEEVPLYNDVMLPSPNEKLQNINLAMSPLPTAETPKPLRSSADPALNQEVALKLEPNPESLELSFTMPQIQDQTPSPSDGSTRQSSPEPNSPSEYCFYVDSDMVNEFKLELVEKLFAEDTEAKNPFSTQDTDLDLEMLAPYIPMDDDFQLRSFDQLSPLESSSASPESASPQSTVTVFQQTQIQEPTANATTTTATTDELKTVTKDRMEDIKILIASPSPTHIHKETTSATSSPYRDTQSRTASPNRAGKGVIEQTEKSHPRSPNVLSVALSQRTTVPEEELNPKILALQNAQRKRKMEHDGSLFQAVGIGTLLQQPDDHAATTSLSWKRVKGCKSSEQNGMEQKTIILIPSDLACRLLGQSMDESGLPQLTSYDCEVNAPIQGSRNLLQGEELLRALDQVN
Sequence of Heat shock factor protein 1 (Homo sapiens) (Q00613 whole entry, looked up, the tested form may be a part): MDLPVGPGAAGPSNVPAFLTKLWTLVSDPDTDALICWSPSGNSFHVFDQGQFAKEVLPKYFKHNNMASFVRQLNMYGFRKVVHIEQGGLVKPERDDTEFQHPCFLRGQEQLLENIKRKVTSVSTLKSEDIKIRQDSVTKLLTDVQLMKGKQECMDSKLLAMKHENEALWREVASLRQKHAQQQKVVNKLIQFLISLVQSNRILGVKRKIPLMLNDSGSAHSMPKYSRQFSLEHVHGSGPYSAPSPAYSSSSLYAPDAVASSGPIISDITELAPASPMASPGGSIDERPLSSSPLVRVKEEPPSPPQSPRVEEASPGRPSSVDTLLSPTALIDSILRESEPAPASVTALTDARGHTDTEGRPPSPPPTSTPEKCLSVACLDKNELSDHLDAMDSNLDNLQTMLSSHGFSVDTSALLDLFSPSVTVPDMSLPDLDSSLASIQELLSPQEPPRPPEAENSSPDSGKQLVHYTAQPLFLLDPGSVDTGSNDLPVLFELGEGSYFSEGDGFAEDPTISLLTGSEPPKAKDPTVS
Sequence of Signal transducer and activator of transcription 3 (Homo sapiens) (P40763 whole entry, looked up): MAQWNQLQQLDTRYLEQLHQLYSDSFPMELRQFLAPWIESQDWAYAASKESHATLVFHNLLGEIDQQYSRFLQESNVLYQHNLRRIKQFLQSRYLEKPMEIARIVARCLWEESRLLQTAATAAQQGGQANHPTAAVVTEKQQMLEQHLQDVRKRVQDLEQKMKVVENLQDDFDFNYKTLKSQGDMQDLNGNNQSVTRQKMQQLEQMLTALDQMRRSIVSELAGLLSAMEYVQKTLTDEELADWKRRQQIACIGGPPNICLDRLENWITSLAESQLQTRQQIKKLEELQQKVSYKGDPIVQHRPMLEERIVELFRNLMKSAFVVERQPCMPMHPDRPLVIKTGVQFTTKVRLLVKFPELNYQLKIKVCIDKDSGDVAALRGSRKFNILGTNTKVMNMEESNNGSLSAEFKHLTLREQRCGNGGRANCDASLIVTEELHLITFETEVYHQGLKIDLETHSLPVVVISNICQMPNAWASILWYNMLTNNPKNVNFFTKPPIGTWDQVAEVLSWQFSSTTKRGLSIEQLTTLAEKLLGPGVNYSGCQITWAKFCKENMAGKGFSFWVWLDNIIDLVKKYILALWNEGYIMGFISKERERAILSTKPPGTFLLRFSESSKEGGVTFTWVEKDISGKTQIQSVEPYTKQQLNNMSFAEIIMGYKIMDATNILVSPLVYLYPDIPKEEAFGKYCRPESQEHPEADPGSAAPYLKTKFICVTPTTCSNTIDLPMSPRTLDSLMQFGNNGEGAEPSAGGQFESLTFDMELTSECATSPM
Sequence of Bile acid receptor (Homo sapiens) (Q96RI1 whole entry, looked up, the tested form may be a part): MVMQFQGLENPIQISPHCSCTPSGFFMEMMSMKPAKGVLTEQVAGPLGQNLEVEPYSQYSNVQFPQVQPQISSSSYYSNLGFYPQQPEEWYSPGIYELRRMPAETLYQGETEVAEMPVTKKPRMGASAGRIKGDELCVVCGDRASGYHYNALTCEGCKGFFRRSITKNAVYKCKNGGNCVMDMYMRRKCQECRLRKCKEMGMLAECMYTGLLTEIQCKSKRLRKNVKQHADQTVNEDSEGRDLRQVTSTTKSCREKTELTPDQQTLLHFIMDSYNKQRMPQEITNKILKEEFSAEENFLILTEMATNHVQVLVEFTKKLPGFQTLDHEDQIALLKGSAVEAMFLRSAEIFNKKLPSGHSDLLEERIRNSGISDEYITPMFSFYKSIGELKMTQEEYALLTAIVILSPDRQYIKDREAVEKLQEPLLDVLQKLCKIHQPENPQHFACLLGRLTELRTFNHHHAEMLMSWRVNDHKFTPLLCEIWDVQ
Sequence of Paired box protein Pax-6 (Homo sapiens) (P26367 whole entry, looked up): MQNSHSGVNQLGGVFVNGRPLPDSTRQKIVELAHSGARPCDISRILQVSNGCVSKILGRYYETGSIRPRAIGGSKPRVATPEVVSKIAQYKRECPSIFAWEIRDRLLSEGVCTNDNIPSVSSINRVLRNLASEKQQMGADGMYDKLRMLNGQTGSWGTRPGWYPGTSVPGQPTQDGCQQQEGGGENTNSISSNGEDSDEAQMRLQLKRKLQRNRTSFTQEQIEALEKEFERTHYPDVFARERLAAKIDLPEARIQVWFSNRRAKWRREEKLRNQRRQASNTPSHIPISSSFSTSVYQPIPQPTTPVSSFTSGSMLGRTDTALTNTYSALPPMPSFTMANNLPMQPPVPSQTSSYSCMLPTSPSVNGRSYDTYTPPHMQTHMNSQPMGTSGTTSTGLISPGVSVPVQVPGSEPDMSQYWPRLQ
Sequence of Transcription factor Sp1 (Homo sapiens) (P08047 whole entry, looked up): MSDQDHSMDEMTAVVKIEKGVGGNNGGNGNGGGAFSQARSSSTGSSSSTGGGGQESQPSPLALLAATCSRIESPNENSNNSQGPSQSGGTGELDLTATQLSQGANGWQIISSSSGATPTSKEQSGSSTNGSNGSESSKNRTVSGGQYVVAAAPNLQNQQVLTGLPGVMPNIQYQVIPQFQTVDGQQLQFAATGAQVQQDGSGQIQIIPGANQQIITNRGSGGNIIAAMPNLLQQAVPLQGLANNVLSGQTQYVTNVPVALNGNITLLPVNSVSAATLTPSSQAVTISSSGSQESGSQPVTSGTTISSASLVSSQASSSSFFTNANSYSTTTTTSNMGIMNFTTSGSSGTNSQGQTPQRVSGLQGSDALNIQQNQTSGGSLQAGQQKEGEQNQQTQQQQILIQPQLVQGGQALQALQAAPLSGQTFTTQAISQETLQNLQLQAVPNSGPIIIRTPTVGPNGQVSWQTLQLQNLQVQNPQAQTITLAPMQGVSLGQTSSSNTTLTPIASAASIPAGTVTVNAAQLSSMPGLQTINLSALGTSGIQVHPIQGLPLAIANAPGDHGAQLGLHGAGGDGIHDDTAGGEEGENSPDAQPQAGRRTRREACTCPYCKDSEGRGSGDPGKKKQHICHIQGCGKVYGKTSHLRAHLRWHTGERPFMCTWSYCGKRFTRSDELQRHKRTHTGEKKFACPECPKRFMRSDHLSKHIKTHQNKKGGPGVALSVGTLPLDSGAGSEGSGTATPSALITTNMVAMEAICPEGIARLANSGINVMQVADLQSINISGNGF
Sequence of Hepatocyte nuclear factor 6 (Homo sapiens) (Q9UBC0 whole entry, looked up): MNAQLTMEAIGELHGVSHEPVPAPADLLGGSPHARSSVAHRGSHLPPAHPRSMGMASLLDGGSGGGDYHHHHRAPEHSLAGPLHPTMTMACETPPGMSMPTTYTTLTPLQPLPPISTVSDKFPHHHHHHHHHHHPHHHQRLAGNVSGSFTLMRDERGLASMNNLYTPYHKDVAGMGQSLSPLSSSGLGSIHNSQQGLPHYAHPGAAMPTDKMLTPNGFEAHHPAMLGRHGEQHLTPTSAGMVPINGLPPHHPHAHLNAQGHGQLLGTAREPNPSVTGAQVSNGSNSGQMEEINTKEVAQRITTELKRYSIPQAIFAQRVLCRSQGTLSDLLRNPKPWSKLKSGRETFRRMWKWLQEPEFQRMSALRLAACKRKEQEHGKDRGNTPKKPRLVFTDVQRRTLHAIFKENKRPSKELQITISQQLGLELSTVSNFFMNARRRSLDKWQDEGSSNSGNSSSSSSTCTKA

O=C1O[C@H]([C@@H](O)CO)C(O)=C1O
outcome [1]: inactive | outcome [2]: inactive | outcome [3]: inactive | outcome [4]: inactive | outcome [5]: inactive | outcome [6]: inactive | outcome [7]: inactive | outcome [8]: inactive | outcome [9]: inactive | AC50 [10]: 184 µM (active) and 54.4 µM (active) | outcome [11]: inactive | outcome [12]: inactive | outcome [13]: inactive | outcome [14]: inactive | outcome [15]: inactive | outcome [16]: inactive | outcome [17]: inactive

O=C1c2ccccc2C(=O)N1CCc1noc(-c2ccc(CN3CCCCCC3)s2)n1
outcome [18]: inactive | outcome [2]: inactive | outcome [3]: inactive | outcome [4]: inactive | AC50 [5]: 51.2 µM (active) | outcome [6]: inactive | outcome [7]: inactive | AC50 [19]: 84.5 µM (active) | AC50 [8]: 24.1 µM (active) | outcome [9]: inactive | AC50 [10]: 2.09 µM (active) | outcome [13]: inactive | outcome [14]: inactive | outcome [15]: inactive | outcome [16]: inactive | outcome [17]: inactive

c1ccc2n[nH]nc2c1
outcome [1]: inactive | outcome [2]: inactive | outcome [3]: inactive | outcome [4]: inactive | outcome [5]: inactive | outcome [6]: inactive | outcome [7]: inactive | outcome [8]: inactive | outcome [9]: inactive | outcome [10]: inactive | outcome [11]: inactive | outcome [13]: inactive | outcome [14]: inactive | outcome [15]: inactive | outcome [16]: inactive | outcome [17]: inactive

CO[C@H]1/C=C/O[C@@]2(C)Oc3c(C)c(O)c4c(O)c(c(/C=N/N5CCN(C)CC5)c(O)c4c3C2=O)NC(=O)/C(C)=C\C=C\[C@H](C)[C@H](O)[C@@H](C)[C@@H](O)[C@@H](C)[C@H](OC(C)=O)[C@@H]1C
outcome [2]: inactive | outcome [3]: inactive | outcome [4]: inactive | outcome [6]: inactive | outcome [7]: inactive | outcome [19]: inactive | outcome [8]: inactive | outcome [9]: inactive | AC50 [10]: 461 nM (active) and 369 nM (active) | outcome [11]: inactive | outcome [12]: inactive | outcome [13]: inactive | outcome [14]: inactive | outcome [15]: inactive | outcome [16]: inactive | outcome [17]: inactive | outcome [20]: inactive

CC(O)CC(C)(C)O (stereo not given)
outcome [1]: inactive | outcome [2]: inactive | outcome [3]: inactive | outcome [4]: inactive | outcome [5]: inactive | outcome [6]: inactive | outcome [7]: inactive | outcome [19]: inactive | outcome [9]: inactive | AC50 [10]: 37.5 µM (active) | outcome [10]: inactive | outcome [13]: inactive | outcome [14]: inactive | outcome [15]: inactive | outcome [16]: inactive | outcome [17]: inactive

Clc1ccccc1C(c1ccccc1)(c1ccccc1)n1ccnc1
outcome [18]: inactive | outcome [1]: inactive | AC50 [2]: 11.1 µM (active) | outcome [3]: inactive | outcome [4]: inactive | outcome [6]: inactive | AC50 [7]: 19.1 µM (active) | AC50 [8]: 11.1 µM (active) | AC50 [9]: 11.1 µM (active) | AC50 [10]: 0.589 µM (active) | AC50 [13]: 11.1 µM (active) | outcome [14]: inactive | AC50 [15]: 3 µM (active) | outcome [16]: inactive | AC50 [17]: 11.1 µM (active) | outcome [20]: inactive

COc1cccc([C@H](O)C2CCN(CCc3ccc(F)cc3)CC2)c1OC
outcome [18]: inactive | outcome [1]: inactive | outcome [2]: inactive | outcome [3]: inactive | outcome [4]: inactive | AC50 [5]: 27.4 µM (active) | outcome [6]: inactive | outcome [7]: inactive | outcome [9]: inactive | AC50 [10]: 25.8 µM (active) | outcome [11]: inactive | outcome [13]: inactive | outcome [14]: inactive | outcome [15]: inactive | outcome [16]: inactive | outcome [17]: inactive | AC50 [20]: 100 µM (active)
